Among the data in the supplement of paper PMC10681739 are ETS1 binding intensity and RUNX1 binding intensity values, retold here.

The target in experiment [1] is T1, ETS1 (UniProt P14921).
T1 sequence: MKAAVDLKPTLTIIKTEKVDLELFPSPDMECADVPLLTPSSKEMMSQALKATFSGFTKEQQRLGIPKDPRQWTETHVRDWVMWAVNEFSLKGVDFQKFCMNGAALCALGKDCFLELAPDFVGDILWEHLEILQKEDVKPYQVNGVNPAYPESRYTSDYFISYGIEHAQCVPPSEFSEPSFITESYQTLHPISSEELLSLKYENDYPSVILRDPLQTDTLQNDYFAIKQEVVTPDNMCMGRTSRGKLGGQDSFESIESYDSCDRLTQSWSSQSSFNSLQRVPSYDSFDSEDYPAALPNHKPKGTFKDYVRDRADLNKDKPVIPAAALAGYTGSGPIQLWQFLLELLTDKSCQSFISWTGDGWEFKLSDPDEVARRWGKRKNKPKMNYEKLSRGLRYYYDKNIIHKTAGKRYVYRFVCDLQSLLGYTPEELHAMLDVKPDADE
As to the kind of experiment: ETS1 binding intensity (PBM fluorescence), ETS1 alone (arbitrary fluorescence units); higher = stronger binding. The conditions noted are these: ETS1 concentration 1 nM; RUNX1 concentration 0 nM.

Experiment [2] concerns the target RUNX1 (UniProt Q01196). Briefly: RUNX1 binding intensity (PBM fluorescence), RUNX1 alone (arbitrary fluorescence units); higher = stronger binding. The note with it: RUNX1 concentration 2 nM; ETS1 concentration 0 nM. How it is done:
(§1)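 Cooperative gcPBM on 36-bp genomic probes with neighbouring ETS1 and RUNX1 sites. Recombinant human RUNX1 (2 nM) was incubated alone or with ETS1 (25 nM) and detected with anti-RUNX1 antibody plus Alexa488 secondary. Values are medians over 4 replicate spots; the RUNX1+ETS1 data were normalised to the RUNX1-only data. The probes sit in constant array flanks that are not printed.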

For experiment [3], the target named is T1, ETS1. Briefly: ETS1 binding intensity (PBM fluorescence) in presence of RUNX1, normalised to ETS1-only experiment (arbitrary fluorescence units); higher = stronger binding. The note with it: ETS1 concentration 1 nM; RUNX1 concentration 25 nM.
Experiment [4] addresses RUNX1 (UniProt Q01196). Briefly: RUNX1 binding intensity (PBM fluorescence) in presence of ETS1, normalised to RUNX1-only experiment (arbitrary fluorescence units); higher = stronger binding. The conditions noted are these: RUNX1 concentration 2 nM; ETS1 concentration 25 nM. How it is done: as §1
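Throughout, for RUNX1 binding intensity (PBM fluorescence) in presence of ETS1, normalised to RUNX1-only experiment: Full-length recombinant human ETS1 or RUNX1 bound to double-stranded 36-bp genomic probes on microarrays, detected by protein-specific primary antibody and Alexa488 secondary, spot fluorescence as median of four replicate spots.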
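Throughout, for RUNX1 binding intensity (PBM fluorescence), RUNX1 alone: Full-length recombinant human RUNX1 bound to double-stranded 36-bp genomic probes on a high-density microarray, scored as Alexa488 fluorescence per spot via anti-RUNX1 antibody, median of four replicate spots.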

Chain of RUNX1 (Q01196 whole entry): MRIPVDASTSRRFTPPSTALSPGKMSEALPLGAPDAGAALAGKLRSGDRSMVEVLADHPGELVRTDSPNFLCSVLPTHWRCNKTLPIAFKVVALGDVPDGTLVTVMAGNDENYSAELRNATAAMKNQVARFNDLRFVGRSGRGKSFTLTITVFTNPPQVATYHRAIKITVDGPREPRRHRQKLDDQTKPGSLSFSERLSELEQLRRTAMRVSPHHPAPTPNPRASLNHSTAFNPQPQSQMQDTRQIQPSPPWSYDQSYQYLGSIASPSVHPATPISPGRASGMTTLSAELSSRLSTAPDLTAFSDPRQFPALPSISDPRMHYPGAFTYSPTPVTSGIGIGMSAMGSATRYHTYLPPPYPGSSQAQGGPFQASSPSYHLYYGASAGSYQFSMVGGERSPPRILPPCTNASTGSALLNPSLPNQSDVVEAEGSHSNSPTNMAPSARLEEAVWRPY

AAACCCCAAACAGGAAGTGGTAAAGCAACCTGCATC: the ETS1 binding intensity with ETS1 [1] was 11200; with ETS1 [3], 16400. Moreover, the results for the RUNX1 binding intensity in the experiment with RUNX1 [2] and with RUNX1 [4] were 826 and 7980, respectively.

Consider CCATCCAGGAAGCTTATGGTGCGACCGCAGTGTGCC, for which the ETS1 binding intensity with ETS1 [1] came to 508; with ETS1 [3], 1880. The RUNX1 binding intensity with RUNX1 [2] stood at 908; with RUNX1 [4], 1160.

Turning to CCCGGAGGACGTCCGGCCTCTGTGAGCCGCAACCTT, the values for the ETS1 binding intensity with ETS1 [1] and with ETS1 [3] were 440 and 561, respectively. The figures for the RUNX1 binding intensity with RUNX1 [2] and with RUNX1 [4] were 838 and 1370, respectively.

AGCTAGACTACAGGAGGAAACCACAGCCTAAACCAG: the ETS1 binding intensity with ETS1 [1] stood at 541; in the experiment with ETS1 [3] it was 1030. Also, the RUNX1 binding intensity with RUNX1 [2] worked out at 1250; with RUNX1 [4], 1410.

GTAAAAGAGGAAGTAACACCTCCTTGCGGTTGAGAC: the ETS1 binding intensity worked out at 1450 with ETS1 [1] and 6840 in the experiment with ETS1 [3]. Also, the RUNX1 binding intensity in the experiment with RUNX1 [2] was found to be 1020; with RUNX1 [4], 3280.

As for TGGAGTGAAGCGGCTTCCTTGCGGTTGTGTGCGTGT, the ETS1 binding intensity with ETS1 [1] is 403; with ETS1 [3], 799. The RUNX1 binding intensity with RUNX1 [2] worked out at 1900; with RUNX1 [4], 2630.

For the sequence CCCTTCCGCGTGGGTTGCACCTGCTAACCACAGAGC, the ETS1 binding intensity in the experiment with ETS1 [1] worked out at 329; with ETS1 [3], 866. Besides, the values for the RUNX1 binding intensity with RUNX1 [2] and with RUNX1 [4] were 1090 and 1600, respectively.

For the sequence CGGGGGCCAGGCTTCCTGTGGTGGGAGCGGCAGGCC, the ETS1 binding intensity with ETS1 [1] is 443; with ETS1 [3] it was 477. For the same sequence, the RUNX1 binding intensity came to 830 with RUNX1 [2] and 1350 with RUNX1 [4].

Regarding GAAACCGGAAGCGGCGGCTGTCCGCGGTGCCGGCTG, the ETS1 binding intensity amounted to 5800 in the experiment with ETS1 [1] and 6810 with ETS1 [3]. Moreover, the RUNX1 binding intensity is 717 in the experiment with RUNX1 [2] and 1550 with RUNX1 [4].

As to CGGAGGCGGCCGGAAGTAGCGCTGCGGTTGGCAGCT, the figures for the ETS1 binding intensity with ETS1 [1] and with ETS1 [3] were 16800 and 64100, respectively. Moreover, the RUNX1 binding intensity in the experiment with RUNX1 [2] was determined as 937; with RUNX1 [4] it was 6060.

ACGAGGTTGGCCTCATCCGGTGGTTTTCGCAGCACG: the ETS1 binding intensity in the experiment with ETS1 [1] stood at 1290; with ETS1 [3] it was 1280. Further, the RUNX1 binding intensity came out at 837 with RUNX1 [2] and 1710 in the experiment with RUNX1 [4].

With AAGGCGGAGGAAGGGAAAATTGTGGTTGGGCAGAGG, the ETS1 binding intensity came to 511 in the experiment with ETS1 [1] and 742 with ETS1 [3]. Also, the results for the RUNX1 binding intensity with RUNX1 [2] and with RUNX1 [4] were 835 and 887, respectively.

For the sequence ACCTGTAGGCGGAAGTCTGTGGCTTTATTTACACAG, the ETS1 binding intensity in the experiment with ETS1 [1] turned out to be 2340; with ETS1 [3] it was 5710. The results for the RUNX1 binding intensity with RUNX1 [2] and with RUNX1 [4] were 792 and 1730, respectively.

GCCTGAGCGGAAACCCGGCGCCACCACAAGATGGCA: the ETS1 binding intensity turned out to be 637 in the experiment with ETS1 [1] and 2040 with ETS1 [3]. The figures for the RUNX1 binding intensity with RUNX1 [2] and in the experiment with RUNX1 [4] were 990 and 1200, respectively.

On to GTACTGAGTCACAGGAAACCACAAGGGAAGGGTCCC, for which the ETS1 binding intensity with ETS1 [1] was found to be 2510; with ETS1 [3], 4720. The RUNX1 binding intensity with RUNX1 [2] came out at 1570; in the experiment with RUNX1 [4], 3070.

For GGTAAAGCAACAGGATGTGGGTGTCTGACTTACAAT, the ETS1 binding intensity with ETS1 [1] turned out to be 4330; in the experiment with ETS1 [3], 6760. The RUNX1 binding intensity was 700 in the experiment with RUNX1 [2] and 1790 in the experiment with RUNX1 [4].

Take ACCTGCACTTCCTCCTCCCTAGACCGCACCCTTCTC: the ETS1 binding intensity in the experiment with ETS1 [1] is 491; in the experiment with ETS1 [3], 600. Besides, the RUNX1 binding intensity with RUNX1 [2] was 2840; with RUNX1 [4] it was 4300.

TTCTATCCTGCCTTGCATGTCTTTAACCACACTGAG: the ETS1 binding intensity with ETS1 [1] was 396; with ETS1 [3], 489. The RUNX1 binding intensity with RUNX1 [2] is 1800; in the experiment with RUNX1 [4] it was 1720.

Regarding CAGAGAAACAGGAAGAACAGTGGTTTCAACTGAAAT, the ETS1 binding intensity in the experiment with ETS1 [1] and in the experiment with ETS1 [3] was 1310 each time. The RUNX1 binding intensity is 783 in the experiment with RUNX1 [2] and 939 with RUNX1 [4].

In the case of AGCTCAATTTCCTGGCGTGTAACATGGCCACAAGGG, the ETS1 binding intensity in the experiment with ETS1 [1] turned out to be 827; with ETS1 [3], 595. Also, the RUNX1 binding intensity with RUNX1 [2] was determined as 830; with RUNX1 [4], 1390.

On to GAAGCGATATTTCCTCCTGGGGTTGACCGCCCCGTG, for which the values for the ETS1 binding intensity with ETS1 [1] and with ETS1 [3] were 492 and 478, respectively. Further, the RUNX1 binding intensity turned out to be 761 with RUNX1 [2] and 1090 with RUNX1 [4].

Regarding GAGGCCGAAAGGAAGTTTGAGGTTAAGCACAAGATG, the ETS1 binding intensity in the experiment with ETS1 [1] turned out to be 975; with ETS1 [3], 1900. The RUNX1 binding intensity in the experiment with RUNX1 [2] was determined as 792; in the experiment with RUNX1 [4], 1060.

For the sequence GAGACACTCTGCTTCCTGCGGTGGAAGATTCAGTAT, the ETS1 binding intensity with ETS1 [1] turned out to be 473; in the experiment with ETS1 [3], 482. In addition, the results for the RUNX1 binding intensity in the experiment with RUNX1 [2] and with RUNX1 [4] were 873 and 1080, respectively.

Take AGCTGAAGGGCAGGATGTGGTTTCAGCATTCGGTGA: the ETS1 binding intensity in the experiment with ETS1 [1] is 3090; in the experiment with ETS1 [3] it was 16400. For the same sequence, the RUNX1 binding intensity stood at 791 in the experiment with RUNX1 [2] and 5290 with RUNX1 [4].

In the case of CAAACAGGTTCCGGCCGGACTACAGCGCCCACAATG, the figures for the ETS1 binding intensity with ETS1 [1] and with ETS1 [3] were 432 and 460, respectively. Further, the RUNX1 binding intensity in the experiment with RUNX1 [2] worked out at 712; with RUNX1 [4], 1080.

For the sequence TGGAACAATGCTGCTTCCTGTGGGTGTCCCCCGGCC, the ETS1 binding intensity with ETS1 [1] came out at 1140; in the experiment with ETS1 [3], 1400. For the same sequence, the values for the RUNX1 binding intensity with RUNX1 [2] and in the experiment with RUNX1 [4] were 698 and 1330, respectively.

In the case of GGTCCCCCCGGTTCCGGCGCGGTTGAGGCCTTCGGT, the ETS1 binding intensity with ETS1 [1] amounted to 683; in the experiment with ETS1 [3], 676. Further, the RUNX1 binding intensity is 758 with RUNX1 [2] and 1170 in the experiment with RUNX1 [4].

CCGGTCCTGACCGGAAGCGGTAACCGTCACTCCTTC: the ETS1 binding intensity is 21100 with ETS1 [1] and 29000 with ETS1 [3]. The figures for the RUNX1 binding intensity with RUNX1 [2] and with RUNX1 [4] were 703 and 7940, respectively.

As for CTCACAGAAGAGGCAGGAAGTGGTTTGAGTTATCAT, the results for the ETS1 binding intensity in the experiment with ETS1 [1] and in the experiment with ETS1 [3] were 9460 and 13700, respectively. For the same sequence, the RUNX1 binding intensity with RUNX1 [2] turned out to be 820; with RUNX1 [4], 1590.

On to TTATTTCCTCTTTTTTTTTTTTTTTTTGGTTTTGCT, for which the ETS1 binding intensity came to 483 in the experiment with ETS1 [1] and 440 in the experiment with ETS1 [3]. The RUNX1 binding intensity is 1960 with RUNX1 [2] and 4230 with RUNX1 [4].

In the case of GTCTTCCTTCCTGAGAATCTTAACCACCAGCTTGCC, the ETS1 binding intensity with ETS1 [1] was found to be 434; with ETS1 [3], 483. The RUNX1 binding intensity came to 1350 with RUNX1 [2] and 2050 with RUNX1 [4].

On to GCTGAGGCCGGAAGAGGGTGGGGCCGCGGTGGCTAG, for which the ETS1 binding intensity with ETS1 [1] amounted to 2170; with ETS1 [3] it was 3070. For the same sequence, the results for the RUNX1 binding intensity with RUNX1 [2] and with RUNX1 [4] were 756 and 1260, respectively.

As to GACCAATGTAAACAAGGATGTGGGTTCTCCGGGCAC, the ETS1 binding intensity stood at 929 in the experiment with ETS1 [1] and 2030 in the experiment with ETS1 [3]. Also, the RUNX1 binding intensity was 706 with RUNX1 [2] and 928 in the experiment with RUNX1 [4].

In the case of TGTGCTGACTACAGGATGCTGTGGTTAGTCAGGTTG, the ETS1 binding intensity with ETS1 [1] was found to be 1690; with ETS1 [3] it was 13800. In addition, the RUNX1 binding intensity with RUNX1 [2] stood at 809; in the experiment with RUNX1 [4], 1720.

Turning to CTTAAATGGGAAATGTAGGTGTGGTTAAGTCACAAA, the values for the ETS1 binding intensity with ETS1 [1] and with ETS1 [3] were 558 and 556, respectively. Besides, the figures for the RUNX1 binding intensity with RUNX1 [2] and with RUNX1 [4] were 859 and 915, respectively.

Consider TGAGGAGAGCGAGGAAGTGGTTTTCTCTTCGCACAG, for which the ETS1 binding intensity came to 691 with ETS1 [1] and 1080 with ETS1 [3]. For the same sequence, the RUNX1 binding intensity in the experiment with RUNX1 [2] is 746; with RUNX1 [4], 948.

On to TTTATCATGAATGCAGGATGTGGGCAAACTCGCATC, for which the ETS1 binding intensity in the experiment with ETS1 [1] stood at 2340; with ETS1 [3], 6100. Also, the RUNX1 binding intensity with RUNX1 [2] turned out to be 749; with RUNX1 [4], 1060.
